Data on 16 compounds can be found in PubChem BioAssay (NCI).

About 83,000 compounds went through this panel and 20% of them were active in at least one assay; those are over-represented in the sample as a whole.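 Note: values are percent growth. 100 is the growth of untreated cells, values between 100 and 0 indicate rising inhibition; between -100 and 0 indicates cell death.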 Values without a mark were called inactive. The source made the active and inactive calls. Rule for the calls: active = growth percent below 10; inactive = the rest.

Among the test systems are T-47D breast; BT-549 breast; MDA-MB-435 melanoma; SW-620 colon; MCF7 breast; HCT-116 colon; HCC-2998 colon; KM12 colon.
What all share (experiment): NCI-60 one-dose screen, 48 h (100 = growth as untreated, 0 = no growth, -100 = all killed)
What all share (conditions): 10 µM unless noted

As to `O=C(N/N=C/c1ccccc1O)c1ccccc1Nc1ccnc(C(F)(F)F)c1`, the growth with T-47D breast was 19.4%; in the assay with BT-549 breast, 30.1%; with MDA-MB-435 melanoma, 32.4%; with SW-620 colon, 35%; in the assay on MCF7 breast it was 8.24% (active); in the assay with HCT-116 colon, 14.4%. Further, the growth is 46% in the assay with HCC-2998 colon and 32.4% with KM12 colon.

For `Cc1cc(N2CCCC2)nc(NC2CCCC(Nc3ccnc4cc(Cl)ccc34)C2)n1` (stereo not drawn), the growth in the assay on T-47D breast is -35.1% (active); in the assay on BT-549 breast, -57.9% (active); in the assay with MDA-MB-435 melanoma, -92.6% (active); in the assay with SW-620 colon, -58.3% (active); in the assay on MCF7 breast, -13.2% (active); in the assay with HCT-116 colon it was -87.1% (active). Besides, the growth in the assay with HCC-2998 colon is -40.4% (active); with KM12 colon, -62.4% (active).

Turning to `CSc1nc(-c2cccc(NC(=O)CCl)c2)c(C#N)c(=O)n1C`, the growth is 34.5% with T-47D breast; 53.4% in the assay with BT-549 breast; 54.5% in the assay on MDA-MB-435 melanoma; 27.3% in the assay on SW-620 colon; 20.6% in the assay on MCF7 breast; 7.55% (active) in the assay on HCT-116 colon. Moreover, the growth with HCC-2998 colon was 116%; in the assay with KM12 colon it was 98.5%.

As to `COc1cc(-c2nn(C)nc2-c2cc3ccccc3s2)cc(OC)c1OC`, the growth in the assay on T-47D breast is 56.5%; in the assay with BT-549 breast, 18.8%; in the assay on MDA-MB-435 melanoma it was -41% (active); in the assay on SW-620 colon, 26.7%; with MCF7 breast it was 17%; in the assay on HCT-116 colon, 15.9%. In addition, the results for the growth with HCC-2998 colon and in the assay with KM12 colon were 49.4% and 19.5%, respectively.

With `N#C/C(=C\c1ccc(-c2ccc(Cl)c(Cl)c2)o1)c1nc(-c2ccco2)cs1`, the growth with T-47D breast is -21.3% (active); with BT-549 breast, 109%; in the assay on MDA-MB-435 melanoma it was 103%; in the assay on SW-620 colon, 103%; in the assay on MCF7 breast it was 12.5%; with HCT-116 colon, 97.9%. Also, the growth is 0.932% (active) in the assay with HCC-2998 colon and 50.6% with KM12 colon.

Turning to `COc1cccc(-c2nc3sccn3c2-c2ccnc(NCCNS(=O)(=O)c3ccccc3)c2)c1`, the growth was -18.3% (active) with T-47D breast; 6.29% (active) in the assay with BT-549 breast; 22.6% with MDA-MB-435 melanoma; 40.8% in the assay with SW-620 colon; 27.4% with MCF7 breast; 18.5% in the assay with HCT-116 colon. For the same compound, the results for the growth with HCC-2998 colon and with KM12 colon were 53.2% and 22.2%, respectively.

Regarding `CCOc1cc2c(cc1OCC)C(c1cc(OC)c(O)cc1Cl)NCC2` (stereo not drawn), the growth in the assay with T-47D breast is 85.4%; in the assay with BT-549 breast it was 102%; with MDA-MB-435 melanoma, 77.5%; in the assay on SW-620 colon, 99.3%; with MCF7 breast it was 93.5%; in the assay on HCT-116 colon, 76.3%. Besides, the figures for the growth in the assay with HCC-2998 colon and in the assay with KM12 colon were 63.2% and 88.9%, respectively.

`C=C1C(=O)O[C@H]2[C@H]1CC/C(COC(=O)c1cc3cc(OC)ccc3[nH]1)=C\CC[C@@]1(C)O[C@@H]21`: the growth with T-47D breast was -60.6% (active); in the assay with BT-549 breast, -55.3% (active); with MDA-MB-435 melanoma, -91.9% (active); with SW-620 colon, -75.7% (active); with MCF7 breast, -61.3% (active); in the assay with HCT-116 colon, -94.8% (active). Also, the growth with HCC-2998 colon was -74.2% (active); in the assay with KM12 colon, -67.9% (active).

`CCCCn1c(-c2ccc(C(=O)O/N=C(\N)c3ccc4c(c3)OCO4)cc2)nc(-c2ccccc2)c1-c1ccccc1`: the growth with T-47D breast was 0.0231% (active); in the assay with BT-549 breast, 54.5%; in the assay with MDA-MB-435 melanoma, 46.1%; in the assay on SW-620 colon, 60.3%; in the assay with MCF7 breast, 48.1%; in the assay on HCT-116 colon it was 4.35% (active). The figures for the growth in the assay with HCC-2998 colon and with KM12 colon were 61.5% and 36.8%, respectively.

Consider `Cn1c(O)c(N=NC(=O)c2cc(-c3ccccc3)on2)c2ccccc21`, for which the growth in the assay on T-47D breast was 101%; in the assay with BT-549 breast, 103%; with MDA-MB-435 melanoma, 95.3%; with SW-620 colon, 105%; with MCF7 breast it was 77.5%; in the assay on HCT-116 colon, 98.9%. For the same compound, the figures for the growth in the assay with HCC-2998 colon and with KM12 colon were 102% and 101%, respectively.

For the compound `CC1=C[C@H]2c3c(c(O)c(O)c4oc5c(C)cccc5c(=O)c34)[C@H](c3cc(O)c(O)c4oc5c(C)cccc5c(=O)c34)[C@H]2C(C)(C)C1`, the growth with T-47D breast is 13.7%; in the assay with BT-549 breast, 27.2%; in the assay on MDA-MB-435 melanoma it was -17.3% (active); in the assay on SW-620 colon it was 18.7%; in the assay on MCF7 breast, 9.38% (active); with HCT-116 colon it was 1.97% (active). Besides, the results for the growth in the assay on HCC-2998 colon and in the assay with KM12 colon were 11.2% and 7.31% (active), respectively.

For the compound `COc1cc(/C=C/C(=O)c2ccc(O)c(CN3CCN(c4cc5c(cc4F)c(=O)c(C(=O)O)cn5C4CC4)CC3)c2)cc(OC)c1OC`, the growth is 50.4% in the assay with T-47D breast; 31.8% in the assay with BT-549 breast; 28.6% with MDA-MB-435 melanoma; 34.8% with SW-620 colon; 18.6% in the assay with MCF7 breast; 7.72% (active) in the assay on HCT-116 colon. The growth is 67.2% with HCC-2998 colon and 72% in the assay with KM12 colon.

On to `COc1ccc(NC(=O)c2ccc(/C=C/C(=O)c3ncc[nH]3)cc2)cc1`, for which the growth with T-47D breast was 68.5%; in the assay on BT-549 breast, 78.8%; in the assay on MDA-MB-435 melanoma, 67.1%; in the assay on SW-620 colon it was 34.5%; with MCF7 breast, 25.1%; with HCT-116 colon, 71.5%. The growth is 83.9% in the assay on HCC-2998 colon and 27.5% in the assay on KM12 colon.

For `C=C(C)[C@@H]1CC[C@]2(C(=O)OC)CC[C@]3(C)[C@H](CC[C@@H]4[C@@]5(C)C/C(=C/c6ccc(OC)cc6)C(=O)C(C)(C)[C@@H]5CC[C@]43C)[C@@H]12`, the growth in the assay with T-47D breast was 101%; with BT-549 breast, 96.6%; with MDA-MB-435 melanoma it was 72.1%; in the assay on SW-620 colon, 62.5%; in the assay with MCF7 breast, 49.1%; in the assay with HCT-116 colon, 41.8%. Besides, the growth in the assay on HCC-2998 colon is 92.4%; with KM12 colon, 94.3%.

In the case of `COc1cccc(-c2nn(C(C)(C)C)cc2-c2ccnc(NCCCNS(=O)(=O)c3cccc4ccccc34)c2)c1`, the growth with T-47D breast is 102%; in the assay on BT-549 breast, 108%; in the assay with MDA-MB-435 melanoma it was 102%; in the assay with SW-620 colon, 106%; in the assay on MCF7 breast, 98.6%; in the assay with HCT-116 colon, 98.7%. In addition, the growth in the assay on HCC-2998 colon was 114%; with KM12 colon, 99.5%.

For the compound `c1csc(C2=NN3C(C2)c2ccccc2OC3c2ccncc2)c1` (stereo not drawn), the growth with T-47D breast was 93.2%; in the assay on BT-549 breast, 92.4%; in the assay with MDA-MB-435 melanoma, 99.6%; in the assay with SW-620 colon, 103%; with MCF7 breast, 77.3%; in the assay on HCT-116 colon it was 102%. Also, the growth in the assay on HCC-2998 colon is 96.3%; in the assay with KM12 colon, 92.2%.
